Results on 103 compounds are retold here after PubChem BioAssay AID488857 (Sanford-Burnham Center for Chemical Genomics, 2010).

Screen size: about 1,400 compounds; about 560 (40%) were called active. So high a share suggests a set chosen from earlier hits. This is one part of the list. Unmarked numbers belong to inactive results.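 Rule for the calls: active = mean inhibition over duplicate tests at 10 µM above 50%; inactive = the rest.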

A short description of this test: ASC/caspase-1 reporter retest in S. cerevisiae at one dose, specificity check for NALP1 project (AID 488857). To be noted: S. cerevisiae ASC/Caspase-1, beta-galactosidase luminescence, 24 h; at 10 µM; active compounds read high.
For orientation: inhibition means the percentage by which the read-out fell short of the control. With `O=C(NC(=S)NCCCN1CCOCC1)c1ccc([N+](=O)[O-])cc1`, the inhibition is 37%. Then `Cc1[nH]n(-c2ccccc2)c(=O)c1C(C[N+](=O)[O-])c1ccc(Cl)cc1` (stereo not drawn), with 87.4% (active); and `CCOC(=O)C1CCCN(Cc2ccc(OCC)cc2)C1` (stereo not drawn), with 30.4%; and `Cc1ccc(-c2cc(NC(=O)CSc3n[nH]c(N)n3)n(-c3ccccc3)n2)cc1`, with 21.9%. Then `O=[N+]([O-])c1cccc(CNc2ccc3c(c2)CCC3)c1`, with 59.6% (active); and `Nc1c(C(=O)NCc2ccc3c(c2)OCO3)nnn1-c1ccc(OC(F)(F)F)cc1`, with 48.9%; and `Clc1ccc(C2=NNC(=NCc3ccc4c(c3)OCO4)SC2)cc1`, with 33.4%. Then `CCOc1ccc(NC(=O)CSc2nnc(C)n2Cc2ccccc2)cc1`, with 37.3%; and `COc1cc(/C=C/C(=O)c2ccc(Cl)s2)cc(OC)c1O`, with 63.6% (active). For `CCn1ncc([N+](=O)[O-])c1C(=O)Nc1ccc(C(=O)N2CCCCC2)cc1`, the inhibition is 43.9%. Under `O=C(CN1CCc2ccccc2C1)NCc1ccco1` stands 36.3%; under `CCc1cc(OCCCCNCc2ccccc2)ccc1Cl`, 44.5%.

As to `CCN1CCN(c2cc3c(cc2F)c(=O)c(C(=O)O)cn3C2CC2)CC1`, the inhibition is 36.3%. Take `Cc1cs/c(=N\N=C\c2ccccc2)n1Cc1ccco1`: the inhibition was 54.1% (active).

For `Cc1nc(-c2ccccc2)sc1C(=O)CSc1ccccc1`, the inhibition was 46.5%. Then `CNC(=O)c1nnsc1S(=O)c1ccc(Cl)cc1` (stereo not drawn), with 78.5% (active); and `COC(=O)/C=C\C(=O)Nc1cccc([N+](=O)[O-])c1`, with 42.8%; and `CC(C)N1CCC2(CC1)N=C(c1ccc3c(c1)OCO3)CC(c1cc(Cl)ccc1O)N2` (stereo not drawn), with 74.5% (active). Then `CCc1ccc(OCC(=O)Nc2ccc(CN3CCCCC3)cc2)cc1`, with 55.1% (active). Then `COc1ccc(OCCCC(=O)NCC(C)C)cc1`, with 39.5%. Turning to `Cc1cc(Nc2ccccc2)nn1C(=O)c1ccccc1`, the inhibition is 58% (active).

As for `O=C(c1ccc(F)cc1)c1cn(Cc2ccc(F)cc2)c2cc3c(cc2c1=O)OCCO3`, the inhibition is 44.1%.

`CC(=O)N1CC[n+]2c(-c3ccc(Cl)cc3Cl)csc21`: the inhibition was 23.9%.

As to `CCOc1ccc(C2N(c3ccc(F)cc3)C(=O)C3CCCN32)cc1` (stereo not drawn), the inhibition is 26.1%. Under `Cc1ccc2sc(N(CCCN(C)C)C(=O)CCS(=O)(=O)c3ccccc3)nc2c1C` stands 92.2% (active); under `COc1ccc(-c2noc(CCC(=O)N3CCC(C)CC3)n2)cc1`, 47.6%. Under `Fc1ccc(Nc2nc(Oc3ccccc3F)nc(N3CCCC3)n2)cc1` stands 41.3%; under `COc1ccc(S(=O)(=O)N2CCOC2CNC(=O)C(=O)NCCCN2CCOCC2)cc1C` (stereo not drawn), 28.6%. Then `CCCCNCCOCCOc1ccccc1-c1ccccc1`, with 55.2% (active). On to `O=C(OC1CCOC1=O)c1cc(-c2ccc(Br)cc2)nc2ccccc12` (stereo not drawn), for which the inhibition was 46.6%.

As for `CCOC(=O)c1ccc(NC(=O)c2nccnc2C(=O)O)cc1`, the inhibition is 38.5%. Consider `Cc1cc(Cl)c(OCCCn2ccnc2)c(Br)c1`, for which the inhibition is 64.8% (active). Then `CCCCn1cnc2c1c(=O)[nH]c(=O)n2CCCC`, with 7.55%; and `COc1ccc(NCc2ccc([N+](=O)[O-])s2)c(OC)c1`, with 49%. Turning to `Cc1ccc(-c2nc3cnccn3c2Nc2c(C)cccc2C)o1`, the inhibition is 54.5% (active). Regarding `CNC(=O)c1ccsc1NC(=O)c1sc2ccccc2c1Cl`, the inhibition was 58.8% (active). As for `CN(C)c1ccc(O)c2c1CC1CC3[C@@H](N(C)C)C(=O)C(C(N)=O)=C(O)[C@]3(O)C(=O)C1=C2O` (stereo partly drawn), the inhibition is 31.9%. Under `COCCCN(CCCN)Cc1ccco1` stands 74.1% (active); under `CCOC(=O)c1c(-c2cccs2)csc1NC(=O)C(C)(C)C`, 44.8%; under `O=C(NCCCN1CCc2ccccc2C1)Nc1ccc(Br)cc1`, 43.3%. On to `Cn1c(=O)c2c(nc(Sc3ncccn3)n2Cc2ccccc2Cl)n(C)c1=O`, for which the inhibition was 26.6%. Turning to `CC(C)c1ccc(NCCC(=O)c2cccs2)cc1`, the inhibition is 42%. Take `O=C(Nc1ccc(C#Cc2ccccc2)cc1)C1CC1`: the inhibition is 73.2% (active). Then `COc1ccc(C2NCCc3c2[nH]c2ccccc32)cc1CSc1nc2ccccc2s1` (stereo not drawn), with 50% (active); and `CCC(C)(C)NCC(=O)Nc1ccc(OC(F)(F)F)cc1`, with 27.4%; and `O=C(c1ccc(Cl)c([N+](=O)[O-])c1)N(c1ccccn1)c1ccccn1`, with 23.8%. Under `CCN1/C(=C/c2ccc3cc(C)ccc3[n+]2CC)Sc2ccccc21` stands 100% (active); under `Cc1ccnc(NS(=O)(=O)c2ccc(NC(=O)CSc3nc(-c4ccccc4)cc(=O)[nH]3)cc2)n1`, 6.75%. Then `Cc1ccc(/C=C/C(=O)NCc2ccc3c(c2)OCO3)o1`, with 42.4%.

With `COc1ccccc1C/C(N)=N/OC(=O)c1cccc([N+](=O)[O-])c1C`, the inhibition was 41.5%. Under `Cc1onc(-c2ccccc2Cl)c1C(=O)N1C=CC(C(F)(F)F)=NCC1` stands 77.5% (active).

As for `COC(=O)c1ccccc1SC1CC(=O)N(c2cccc(C)c2)C1=O` (stereo not drawn), the inhibition is 37.6%. Under `CC1CCCN(CCOCCSc2ccccc2)C1` (stereo not drawn) stands 53% (active); under `C=CCn1c(CNC(=O)c2cccs2)nnc1SCC(=O)Nc1ccc(C(=O)O)cc1`, 28.1%. Turning to `O=C(Cc1cccs1)Nc1nc(-c2ccc(F)cc2F)cs1`, the inhibition was 74.7% (active). With `O=[N+]([O-])c1ccc(N2CCN(C(=S)Nc3ccccc3)CC2)cc1`, the inhibition is 35.5%. Then `Cc1cccc(OCCCSc2nc3ccc(C)cc3[nH]2)c1`, with 83.2% (active); and `Oc1oc(-c2ccccc2)nc1C=Nc1cccc2ccccc12`, with 32.5%. Turning to `Cc1cc(C(C)(C)C)cc(C)c1S(=O)(=O)N1CC(=O)Nc2ccccc21`, the inhibition is 50.1% (active).

On to `COc1ccc(CN2CCNC(=O)C2CC(=O)N(Cc2nccn2C)C(C)C)c(OC)c1` (stereo not drawn), for which the inhibition is 26.1%. Under `O=C(C[n+]1ccc(C(=O)N/N=C/c2ccc(OCc3ccccc3)cc2)cc1)c1ccccc1` stands 54.6% (active); under `C=C(C)C(=O)Nc1nnc(-c2cccs2)s1`, 36.6%. Then `Cc1ccc2c(c1)c1c3n2CCCNC3CCC1` (stereo not drawn), with 33%; and `O=C(N1CCN(c2ccccn2)CC1)C(Cl)(Cl)Cl`, with 63.7% (active). Then `CCC(=O)N(Cc1cc2c(C)ccc(C)c2[nH]c1=O)C1CCCCC1`, with 36.8%. Turning to `CCn1c2ccccc2c2cc(NC(=O)c3ccc(C)c([N+](=O)[O-])c3)ccc21`, the inhibition was 45.8%. `COc1cc(S(=O)(=O)NCc2cccnc2)ccc1F`: the inhibition was 46.6%. Then `O=C(NCc1ccco1)c1cnn2c1NC(c1ccc(Br)cc1)CC2C(F)(F)F` (stereo not drawn), with 63.1% (active); and `COc1cccc(CNC(=O)CSc2ccc(-c3ccncc3)nn2)c1`, with 27.2%; and `CCOC(=O)c1c(C)[nH]c(N=Nc2cccc(C)c2)c1C`, with 46.2%. Then `CCSc1nnc(-c2cnn(-c3ccccc3)c2-n2cccc2)n1C`, with 34.5%; and `Clc1ccc(Cn2c(/C=C/c3ccco3)nc3ccccc32)cc1`, with 46.5%. Turning to `CCOC(=O)C(=O)C1=C(N2CCOCC2)/C(=C\c2ccc(F)cc2)CC1`, the inhibition was 36.2%. Under `O=C(COC(=O)c1cccs1)Nc1nc(-c2ccccc2)cs1` stands 48.2%; under `O=C(NC1CCCC1)c1ccc(CN2CCOCC2)cc1`, 45.1%. Under `O=C(Nc1ccc2c(c1)Cc1ccccc1-2)c1ccncc1` stands 74.5% (active); under `CC1CC(C)CN(S(=O)(=O)c2ccc(C(=O)NCc3ccc4c(c3)OCO4)cc2)C1` (stereo not drawn), 31.6%. Take `c1ccc(CCNc2nc(-c3cccnc3)cs2)cc1`: the inhibition was 45%. Then `O=C(Nc1ccc(-c2cn3ccccc3n2)cc1)c1ccco1`, with 84% (active); and `O=[N+]([O-])c1ccc2cn(-c3ccccc3)nc2c1`, with 41.1%; and `Clc1cccc(OCCN2CCN(CCOc3cccc(Cl)c3)CC2)c1`, with 65.6% (active).

For the compound `OCCn1c(-c2ccc(F)cc2)csc1=Nc1ccccc1`, the inhibition was 46.5%.

In the case of `COc1ccccc1OCC(=O)NCCSCc1cccc(Cl)c1`, the inhibition was 61.4% (active). Then `CCOC(=O)Nc1cccc(Nc2ccccc2)c1`, with 59.8% (active); and `O=c1cc(-c2ccccc2)[nH]c2nc3ccccc3n12`, with 44.1%; and `Cn1c(/C(C#N)=C/C2CC=CCC2)nc2ccccc21` (stereo not drawn), with 45.5%. Then `Fc1ccc(Nc2ccnc(Nc3ccc(F)cc3)n2)cc1`, with 46.8%; and `O=C(Nc1cc(Cl)ccc1-n1cncn1)c1ccc([N+](=O)[O-])s1`, with 92% (active); and `Cc1ccc2c(Cl)c(C)c(N3CCCCC3)nc2n1`, with 74.8% (active). Under `CCOC(=O)c1cc(-c2ccccc2)n(CCC(=O)N2CCN(c3ccccn3)CC2)c1C` stands 32.7%. For `Cc1ccc(C(C)C)cc1OCCN1CCCC1`, the inhibition was 54.6% (active). As to `Oc1c(Br)cc(Br)cc1C=Nc1ccc2c(c1)OCO2`, the inhibition was 64.6% (active).

With `CCc1ccc(NCc2nc(-c3ccccc3)no2)cc1`, the inhibition is 57.2% (active).

Regarding `COC(=O)/C=C/C(=O)Nc1cccc(C(F)(F)F)c1`, the inhibition was 60.1% (active). Then `COC(=O)C(CCSC)NC(=O)Cn1ncc2c(=O)oc3ccccc3c21` (stereo not drawn), with 42%; and `CCOc1cccc(N2C(=O)CC(N3CCN(c4ccc(S(=O)(=O)CC)cc4)CC3)C2=O)c1` (stereo not drawn), with 34.4%. On to `CC(C)(C)c1ccc(/C=C/C(=O)c2ccc(NC3=NCCCS3)cc2)cc1`, for which the inhibition is 53.1% (active). `COc1cccc(NC2=C(Cl)C(=O)OC2OC(=O)c2ccco2)c1` (stereo not drawn): the inhibition was 38.3%. Then `O=C(N/N=C/c1cccc(F)c1)c1c(O)c2ccccc2[nH]c1=O`, with 38.5%; and `COc1ccc(Cl)cc1C(=O)O/N=C(\N)c1ccc(Cl)cc1`, with 43.9%. In the case of `Cc1ccc(C(=O)Oc2ccc3c(c2)ncn3C)cc1`, the inhibition is 61.9% (active). Then `CC(C)c1nc2sc3c(=O)[nH]cnc3c2c2c1CCC2`, with 23.9%; and `Cc1ccc(NC(=S)Nc2ccc(Cl)c(Cl)c2)c(OC(F)F)c1`, with 45.8%.
